According to PubChem BioAssay (NCATS):
Results filed as inconclusive are left out. Values without a mark were called inactive. Calls of active or inactive are those of the source. Calls follow the shape of the dose curve; as a rule, active = well fitted inhibition curve with a large enough effect; inconclusive = small, poorly fitted or top-dose-only effect, or effect the other way; inactive = flat fitted curve, though single readings scatter.
% is scaled to controls: 0 for no effect and ±100 for the full control effect; potency is read from the fitted curve at half-maximal effect.

These molecules were tested against D(1A) dopamine receptor (Homo sapiens) (UniProt P21728) (assay: HTS Assay for Allosteric Agonists of the Human D1 Dopamine Receptor: Primary Screen for Antagonists (AID 488983;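 also: calcium flux response to an EC80 dopamine challenge measured with no-wash dye; nearly all actives have a fitted effect of over 65% in size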)). Conditions: D1 receptor cell assay, antagonist mode, qHTS titration; series mostly up to 41.8 µM; activity change, negative = inhibition: at the top concentration.
Sequence of D(1A) dopamine receptor (Homo sapiens) (P21728 whole entry, looked up): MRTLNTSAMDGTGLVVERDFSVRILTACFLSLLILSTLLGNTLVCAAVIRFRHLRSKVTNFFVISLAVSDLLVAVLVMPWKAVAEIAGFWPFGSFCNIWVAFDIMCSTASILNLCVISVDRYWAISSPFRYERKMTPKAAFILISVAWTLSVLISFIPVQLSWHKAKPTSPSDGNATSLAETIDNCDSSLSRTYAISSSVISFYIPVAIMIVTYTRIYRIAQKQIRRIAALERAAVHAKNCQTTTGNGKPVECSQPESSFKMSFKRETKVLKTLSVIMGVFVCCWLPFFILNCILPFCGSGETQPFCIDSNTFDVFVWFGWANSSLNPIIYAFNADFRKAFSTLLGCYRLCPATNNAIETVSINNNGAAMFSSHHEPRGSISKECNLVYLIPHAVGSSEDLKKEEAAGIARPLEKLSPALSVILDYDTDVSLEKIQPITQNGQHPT
Method in brief: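 In this primary screen, compounds are applied to calcium-dye-loaded HEK293 T-REx cells with force-coupled D1 expression induced overnight at 30 C. An EC80 of dopamine follows the 180 s compound phase, and calcium is monitored for a further 180 s.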
With `Nc1nc(SCc2ccc([N+](=O)[O-])cc2)c2ncn([C@@H]3O[C@H](CO)[C@@H](O)[C@H]3O)c2n1` the “activity change, negative = inhibition” value was 7.47%. For `CC(C)NCC(O)COc1cccc2ccccc12` (stereo not drawn), the “activity change, negative = inhibition” value was 14.3%. With `Fc1ccc(C(OCCCc2cnc[nH]2)c2ccc(F)cc2)cc1` the “activity change, negative = inhibition” value was -23%. In the case of `CCCCCCCCc1ccc(-c2ccc(C(=O)O)cc2)cc1`, the “activity change, negative = inhibition” value is reported as -11%. For `O=C(O)CC1CCCc2ccccc2C1O` (stereo not drawn), the “activity change, negative = inhibition” value was 15%. `CCCCCC(O)c1cccc(OCc2ccc3ccccc3n2)c1` (stereo not drawn) was tested, and the “activity change, negative = inhibition” value was 8.71%. With `CC1OC1P(=O)(O)O` (stereo not drawn) the “activity change, negative = inhibition” value was -0.833%. For `NCCSSCCN`, the “activity change, negative = inhibition” value was 6.05%. With `CC(N)C(=O)OC(C)(C)Cc1ccc(Cl)cc1` (stereo not drawn) the “activity change, negative = inhibition” value was 17.2%. In the case of `CCCCN1CCC(n2c(=O)[nH]c3ccccc32)CC1`, the “activity change, negative = inhibition” value is reported as -9.05%. For `NO`, the “activity change, negative = inhibition” value was 8.86%. For `NCCCCCCCCCCN`, the “activity change, negative = inhibition” value was 2.09%. With `COc1ccccc1N1CCN(CCN(C(=O)c2ccc(I)cc2)c2ccccn2)CC1` the Potency was 5.62 µM (active). In the case of `NC(=O)C(=O)O`, the “activity change, negative = inhibition” value is reported as -0.954%. `O=c1[nH]c2cc([N+](=O)[O-])c([N+](=O)[O-])cc2[nH]c1=O` was tested, and the “activity change, negative = inhibition” value was 15.3%. `N=C(N)SCCc1ccc(CCSC(=N)N)cc1` was tested, and the “activity change, negative = inhibition” value was -7.63%. `NCC1OC(O[C@H]2[C@H](O)[C@@H](OC3C(O)C(N)CC(N)C3OC3OC(CO)C(O)C(O)C3N)O[C@@H]2CO)C(N)C(O)C1O` (stereo partly drawn) was tested, and the “activity change, negative = inhibition” value was 9.84%. For `O=C(CCCCCN1CCN(c2ccccc2-c2ccccc2)CC1)NC1CCCc2ccccc21` (stereo not drawn), the Potency was 7.08 µM (active). In the case of `CC(=O)N[C@H](C(=O)O)C(C)(C)SN=O`, the “activity change, negative = inhibition” value is reported as 6.2%. With `O=P(O)(O)C(Cl)(Cl)P(=O)(O)O` the “activity change, negative = inhibition” value was 3.18%. `CNc1ncnc2c1ncn2[C@@H]1O[C@H](CO)[C@@H](O)[C@H]1O` was tested, and the “activity change, negative = inhibition” value was 3.09%. In the case of `CC[C@@H](C)[C@H]1O[C@]2(CC[C@H]1C)C[C@@H]1C[C@@H](CC=C(C)[C@@H](O[C@H]3C[C@H](OC)[C@@H](O[C@H]4C[C@H](OC)[C@@H](O)[C@H](C)O4)[C@H](C)O3)[C@@H](C)C=CC=C3CO[C@@H]4[C@H](O)C(C)=C[C@@H](C(=O)O1)[C@]34O)O2`, the “activity change, negative = inhibition” value is reported as 13%. In the case of `OCC1O[C@H]([S-])[C@H](O)[C@@H](O)[C@@H]1O.[Au+]` (stereo partly drawn), the “activity change, negative = inhibition” value is reported as 13.4%. `CN1CCC[C@H]1c1cccnc1` was tested, and the “activity change, negative = inhibition” value was -4.82%. In the case of `Cn1ncc(S(=O)(=O)Cc2ccccc2)c(Br)c1=O`, the “activity change, negative = inhibition” value is reported as -7.75%. In the case of `N#C/C(=C\c1c[nH]c2ccccc12)C(=O)c1ccc(O)c(O)c1`, the “activity change, negative = inhibition” value is reported as -0.0901%. With `O=C(O)[C@@H]1C[C@H](C(=O)O)N1` the “activity change, negative = inhibition” value was 15.5%. For `C=C[C@H]1CN2CC[C@@H]1C[C@@H]2[C@@H](O)c1ccnc2ccc(OC)cc12`, the “activity change, negative = inhibition” value was -18.7%.
